# Bioassay records as filed in PubChem BioAssay.
# Sampled rows, rich in hits. Any-hit rate of the full collection: about 3.5%.
# BoNT A protease – BoNT A light chain protease inhibition; hit rate 0.17% among 360,000; AID 588499; multiplex microsphere protease substrate cleavage, flow cytometry; inhibition, % at 10 µM; also: plate controls were buffer without enzyme for full effect and enzyme alone for no effect
# Autofluor counter – flagged as autofluorescent in microsphere protease counterscreen | hit rate 3.1% among 360,000 | fluorescence intensity (concentration not given with the values) | compound autofluorescence counterscreen, microsphere flow cytometry; hits give high values; in the data active = fluorescence intensity above about 16000; inconclusive = no clear call, values can overlap the other calls
# 3CLpro inhibitor – SARS-CoV 3CLpro protease inhibition; recombinant SARS-CoV 3CLpro, quenched FRET peptide cleavage; inhibition, % at 6 µM; hit rate 0.14% among 290,000; AID 1706; P0C6X7; in the data active = inhibition above about 12%
# BoNT-F LC inh – blocks Botulinum neurotoxin F light chain protease | Multiplex microsphere protease cleavage assay, flow cytometry | inhibition, % at 10 µM | hit rate 0.22% among 360,000; in the data active = inhibition above about 35%, passing the limit was not always enough; inconclusive = no clear call, values can overlap the other calls; also: plate controls were buffer without enzyme for full effect and enzyme alone for no effect
# Anthrax LF inh2 – anthrax lethal factor protease inhibition | P15917 | multiplex microsphere protease cleavage assay, LF | inhibition, % at 10 µM | hit rate 0.12% among 360,000; also: plate controls were buffer without enzyme for full effect and enzyme alone for no effect
# Active calls of the source: *; ? = inconclusive; . = no result shown. Rule as the data show it, unless noted: active = inhibition above about 30%; inconclusive = no clear call, values can overlap the other calls; inactive = below that.
SMILES,BoNT A protease,Autofluor counter,3CLpro inhibitor,BoNT-F LC inh,Anthrax LF inh2
COc1ccc(N2CCN(C(=O)CSc3nnc4n3C(C)(C)Cc3ccccc3-4)CC2)cc1,2,22079*,-4,1,-2
O=C(NCc1ccco1)c1cccc(F)c1,0,7864,3,-2,-3
Cc1ccc(C(=O)OCC(=O)NCC2CCCO2)c(C)c1 (centres undefined),0,4360,6,-3,-8
CCn1c(SCc2nc3ccccc3c(=O)[nH]2)nnc1-c1cccnc1,?,23337*,-3,1,1
Cn1c(=O)cc(OCCCC(=O)NCc2ccc3c(c2)OCO3)c2ccccc21,0,4549,-3,0,-3
CC1Cc2ccccc2N1C(=O)c1cnc2ccccn2c1=O (centres undefined),-2,23725*,-1,-5,-2
CCCCN(CCCC)Cc1cc(=O)oc2ccccc12,1,5968,.,0,0
C#CCn1c2ccccc2c2nc3ccccc3nc21,-7,3862,-6,?,-7
Cc1nc2nc(Cc3ccccc3)nn2c(C)c1Cl,3,22300*,3,3,-3
COCCSc1ccccc1C(=O)NCc1ccc(S(N)(=O)=O)cc1,?,23008*,1,2,0
Cc1cc(NS(=O)(=O)c2ccc(NC(=O)NC3CCCCC3)cc2)no1,-4,17035*,-1,-5,-7
CCN1C(=O)C(CC(=O)NCc2ccc(Cl)cc2)N(CC)C1=O (centres undefined),-1,20390*,2,-1,0
Cc1cc(SCC#N)nc2ccccc12,0,3080,1,-1,-2
COc1ccc(C2OC(=O)CC2C(=O)NC2CCCCCC2)cc1OC (centres undefined),-6,22084*,6,-7,-2
O=C(COC(=O)C1CC1)Nc1ccc2[nH]c(=O)[nH]c2c1,0,3160,-2,-3,-6
CCc1cccc(NC(=O)c2ccc(Cn3nc(C)cc3C)o2)c1,1,1966,2,12,4
O=C(CCn1nc(-c2ccc(Cl)cc2)c2ccccc2c1=O)NCC1CCCO1 (centres undefined),1,4103,4,-10,5
O=C(CCCc1ccccc1)NCCCN1CCOCC1,2,22241*,2,4,3
CCN(CC)CCCN=Cc1c(O)n(CCc2ccc(OC)c(OC)c2)c(=O)[nH]c1=O,?,21750*,-2,0,0
COc1ccc(C2C(C#N)=C(C)NC3=C2S(=O)(=O)c2ccccc23)cc1 (centres undefined),1,4348,3,-5,5
C=CCOc1ccccc1C1NC(=O)NC(C)=C1C(=O)NCc1ccccc1 (centres undefined),?,17255*,-1,-5,1
C/C(=N\NC(=O)CCC(=O)Nc1ccccc1)c1cccs1,0,2499,-2,-4,2
CN(c1ccccc1C(=O)Nc1ccc(S(=O)(=O)N2CCCCC2)cc1)S(C)(=O)=O,-2,20379*,0,-7,1
Fc1ccc(NC(=S)NCCN2CCOCC2)cc1,-2,4558,1,-6,4
COc1cc(/C=N/N2CCN(c3ccccc3OC)CC2)ccc1O,?,16130*,-2,0,-5
SMILES,BoNT A protease,Autofluor counter,3CLpro inhibitor,BoNT-F LC inh,Anthrax LF inh2
CCCCn1c(O)c(C(C)=Nc2ccc(OCC)cc2)c(=O)[nH]c1=O,0,3391,0,-12,-3
C=CCOC(=O)C1=C[C@H](c2cn(C(C)=O)c3ccccc23)[C@@H](CCCO)[C@H](OCC)O1,0,4038,2,1,-4
CCC(=O)Nc1ccc(S(=O)(=O)NCCc2ccccc2)cc1,.,.,1,.,.
CCOC(=O)c1ccc(N2C(=O)CC(N3CCCC(C)C3)C2=O)cc1 (centres undefined),-5,25079*,3,-8,-1
Cc1ccc(CO/N=C/c2c(O)cc(C)oc2=O)cc1,0,4350,1,0,2
CCOc1ccc(NC(=O)CSc2nc3ccccc3c(=O)n2CCNC(C)=O)cc1,2,20012*,2,2,-1
CCN(C(=O)COC(=O)c1cc([N+](=O)[O-])ccc1N1CCOCC1)c1ccccc1,2,8803,.,2,7
CCS(=O)(=O)N1Cc2ccccc2CC1C(=O)N1CCN(c2cccc(C)c2C)CC1 (centres undefined),2,23317*,-6,-2,-5
Cc1c(NC(=O)NC(C)N2C(=O)C3C4C=CC(C4)C3C2=O)c(=O)n(-c2ccccc2)n1C (centres undefined),0,?,-1,-6,-6
Cn1nc(C(=O)NCc2ccc(F)cc2)c2ccccc2c1=O,2,22634*,4,0,-3
C[C@H]1CN([C@@H](C)CO)C(=O)Cc2cc(NC(=O)CCC(F)(F)F)ccc2O[C@H]1CN(C)Cc1ccc(C(F)(F)F)cc1,0,4967,.,6,4
CCCNC(=O)Cn1c(=O)/c(=C/c2ccc(-c3ccc([N+](=O)[O-])cc3)o2)s/c1=C\C(=O)C(C)(C)C,32*,6201,.,22,33*
COc1ccccc1-c1cc(C(=O)NCCN2CCOCC2)no1,0,11229,-7,3,-1
O=C(CSc1nnc(Cc2ccccc2)o1)NCc1ccco1,1,21761*,7,1,-9
CC(C)c1ccc(NC(=O)C(c2ccccc2)N2CCN(C=O)CC2)cc1 (centres undefined),0,3798,3,7,-3
O=C(Nc1ccc(C(F)(F)F)cc1)C1CCCN1S(=O)(=O)c1cccc2cccnc12 (centres undefined),-1,16378*,-1,-6,-9
O=C(N(c1ccccc1)c1ccccc1)n1ccnc1,-7,21662*,3,-8,-4
O=C(Nc1ccc(N2CCN(C(=O)c3cccs3)CC2)cc1)c1ccc(F)cc1,-1,2949,1,-16,-3
CCCCC(=O)Nc1cccc(NC(=O)c2cccc(Br)c2)c1,0,2145,0,0,-2
CCC(=O)N1CCc2cc(S(=O)(=O)CCC(=O)Nc3ccc(C)c(F)c3)ccc21,0,3135,0,0,-3
Cc1cc2cc(C(c3nnnn3Cc3ccccc3)N3CCc4ccccc43)c(=O)[nH]c2cc1C (centres undefined),?,21199*,5,2,5
CC(=O)OCCn1c2nc(=O)[nH]c(=O)c-2nc2cc(C)c(C)cc21,8,2682,-5,42*,-10
COc1ccccc1Oc1ccc2c(c1)C(=O)N(c1ccc(O)cc1)C2=O,0,2846,5,-4,3
NC(=O)CNC1CC(=O)N(CCc2ccccc2)C1=O (centres undefined),0,23483*,2,0,-2
O=C(COC(=O)CNC(=O)c1cccc([N+](=O)[O-])c1)Nc1ccccc1OC(F)F,0,2161,1,-1,-1
CCn1c(=O)cc(OCC(=O)Nc2ccc3c(c2)OCCO3)c2ccccc21,1,19914*,2,1,-5
Cn1nccc1/C=C(/C#N)S(=O)(=O)c1ccccc1,-1,?,-3,4,-8
CCOC(=O)C1NN=C(C(=O)c2ccc(C)cc2)C1c1ccc(C)cc1 (centres undefined),6,2462,5,-10,4
COc1ccc(-n2nc(C(=O)NCC(=O)N3CCCC3)c3ccccc3c2=O)cc1,4,3854,2,-33,2
